High-throughput results as filed in PubChem.
Tb PGK inh: inhibitors of T. brucei phosphoglycerate kinase. AID 602233. Potency, µM (highest dose often 57.5 µM), inactives show at the top dose activity change, negative = inhibition, actives largely listed as inhibitors. 380,000 compounds, 0.043% hits. PGK/GAPDH coupled, Kinase-Glo luminescence, 60 min. P07378; also: nearly all actives have a fitted effect of over 60% in size
Target sequence (P07378 whole entry, looked up): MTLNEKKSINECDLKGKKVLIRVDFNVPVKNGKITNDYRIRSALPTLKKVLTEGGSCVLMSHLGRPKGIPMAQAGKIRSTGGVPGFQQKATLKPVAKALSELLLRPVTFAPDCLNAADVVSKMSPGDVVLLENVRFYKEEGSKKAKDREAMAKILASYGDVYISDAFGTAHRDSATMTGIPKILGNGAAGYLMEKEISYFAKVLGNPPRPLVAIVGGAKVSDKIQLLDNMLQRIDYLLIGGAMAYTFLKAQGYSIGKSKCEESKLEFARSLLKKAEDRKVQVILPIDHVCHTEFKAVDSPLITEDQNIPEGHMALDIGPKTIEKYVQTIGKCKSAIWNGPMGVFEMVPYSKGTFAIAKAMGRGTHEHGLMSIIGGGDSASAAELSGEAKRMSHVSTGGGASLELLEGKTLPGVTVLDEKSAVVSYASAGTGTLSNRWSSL
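Recombinant glycosomal PGK reaction used 1,3-bisphosphoglycerate generated in-well by GAPDH (100nM final) in 100mM TEA pH 7.6, 5mM MgCl2, 0.01% Tween-20. After 60 minutes at room temperature, ATP was read by Kinase-Glo Plus luminescence end-point.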
VDR inh: vitamin D3 receptor (human) inhibition; Potency, µM, for inactives: max response, negative = inhibition, actives largely listed as inhibitors; 400,000 compounds, 0.93% hits; VDR-SRC2-3 peptide fluorescence polarization, 2 h; P11473
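FP read-out; VDR + SRC2-3 coactivator peptide; 23 nl compound by pintool; 2 h RT incubation; reagents held at 4 deg C, protected from light.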
Pin1 inhibitor: blocks the human prolyl isomerase Pin1; Q13526; Pin1 FP peptide displacement, HiFluor488, 10 min; Potency, µM (series often up to 115 µM), for inactives: top-dose activity, negative = inhibition, actives largely listed as inhibitors; 390,000 compounds, 0.009% hits; active = well fitted inhibition curve with a large enough effect in the polarisation, with a control signal flat, not every such curve was filed as active; inconclusive = small, poorly fitted or top-dose-only effect, or effect the other way, or a change in a side signal; inactive = no such curve, though single readings can be large or run the other way; the % refers to the polarisation
Target sequence (Q13526 whole entry, looked up): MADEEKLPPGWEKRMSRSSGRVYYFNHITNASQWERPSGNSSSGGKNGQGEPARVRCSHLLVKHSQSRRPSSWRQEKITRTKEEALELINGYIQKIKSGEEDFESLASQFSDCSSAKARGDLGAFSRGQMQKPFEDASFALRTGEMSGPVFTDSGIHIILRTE
Tb PFK inh: blocks T. brucei phosphofructokinase. O15648. T. brucei PFK, ADP-Glo luminescence. Potency, µM (series often up to 57.5 µM), inactives show top-dose activity, negative = inhibition, most hits filed as inhibitors. 330,000 compounds, 0.17% hits. AID 485367;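 also: 0% = uninhibited 1x PFK enzyme wells and -100% = no-enzyme wells; nearly all actives have a fitted effect of over 60% in size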
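1.25 nM PFK with 0.5 mM F6P and 0.1 mM ATP in 0.1 M TEA pH 8.0, 5 mM MgCl2, incubated 45 min at room temperature; ADP measured by ADP-Glo luminescence; compounds titrated up to 57 uM.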
GLS inhibitor: blocks human kidney-isoform glutaminase activity | O94925 | GLS enzymatic activity, qHTS titration | Potency, µM (series often up to 45.5 µM), without a hit: top-dose activity change, negative = inhibition, actives largely listed as inhibitors | 410,000 compounds, 0.21% hits | AID 624170
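Read-out is an Amplex red fluorescence increase coupled through glutamate oxidase and HRP, measured before and after 30 min room-temperature incubation. hKGA is in 45 mM KH2PO4 (pH 8.2) with 0.02% Tween-20; glutamine added as 1mM solution.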
* marks the source's active call; other numbers are inactive results; [ ] = another dose, or the depositor's remark. Hits are enriched below; roughly 1.1% of the tested compounds scored in any of these assays. Unless noted, calls follow the shape of the dose curve; as a rule, active = well fitted curve in the direction sought with a large enough effect; inconclusive = small, poorly fitted or top-dose-only effect, or another doubt; inactive = no such curve, though single readings can be large; an effect the other way counts as inactive or inconclusive. Unless noted, % is scaled to controls: 0 for no effect and ±100 for the full control effect; potency is read from the fitted curve at half-maximal effect.

How did Cc1ccc(SSc2cc(C)ccc2N)c(N)c1 do in these assays?
Tb PGK inh: -1%; VDR inh: 6.3µM*; Pin1 inhibitor: 1%; Tb PFK inh: 21µM*; GLS inhibitor: 14%

What do the screens show for `O=C(CSc1n[nH]c(-c2ccncc2)n1)c1ccccc1`?
Tb PGK inh: -2%[11.5 µM]; VDR inh: -5%; Pin1 inhibitor: 2%; Tb PFK inh: 0%; GLS inhibitor: -4%

What do the screens show for `CC(=O)N(c1ccc2oc(=O)sc2c1)S(=O)(=O)c1ccc(C(=O)O)cc1`?
Tb PGK inh: -4%; VDR inh: 79µM*; Pin1 inhibitor: -14%; Tb PFK inh: inconclusive; GLS inhibitor: -8%

Results for COc1ccc(/C=C2\CCCc3c2nc2ccccc2c3C(=O)O)cc1OC ?
Tb PFK inh: 5%

How did COc1cccc(CNc2ccc3[nH]c(=O)[nH]c3c2)c1OCc1ccccc1Cl do in these assays?
Tb PGK inh: 8%; VDR inh: -10%; Pin1 inhibitor: -18%; Tb PFK inh: -12%; GLS inhibitor: 25%

How did COc1ccc(CCNC(=O)COc2ccc([N+](=O)[O-])cc2)cc1 do in these assays?
Tb PGK inh: 1%; VDR inh: 28µM*; Pin1 inhibitor: -2%; Tb PFK inh: -11%; GLS inhibitor: inconclusive

Results for CCN(c1ccc(Cl)cc1)S(=O)(=O)c1nnc(NC(=O)C2CCCCC2)s1 ?
Tb PGK inh: inactive; VDR inh: 3%; Pin1 inhibitor: -2%; GLS inhibitor: -13%

What do the screens show for `Cc1ccc2c(c1)C(=C(C#N)C#N)C(=O)N2CCN1CCCCC1`?
Tb PGK inh: -4%; VDR inh: 12%; Pin1 inhibitor: -1%; Tb PFK inh: -1%; GLS inhibitor: -1%

What do the screens show for `COc1ccc(N(C(=O)C(C)C)S(=O)(=O)c2cccs2)cc1`?
Tb PGK inh: -10%; VDR inh: -6%; Pin1 inhibitor: -4%; Tb PFK inh: -1%; GLS inhibitor: -4%

Results for CC(C(=O)O)c1ccc2c(c1)CC(=O)c1ccccc1S2 (stereo unspecified) ?
GLS inhibitor: -3%

How did Cn1nnnc1SCC1=C(C(=O)O)N2C(=O)C(NC(=O)C3CC3c3ccccc3)C2SC1 (stereo unspecified) do in these assays?
Tb PGK inh: inconclusive; VDR inh: inconclusive; Pin1 inhibitor: inconclusive; Tb PFK inh: -21%; GLS inhibitor: 6%

Results for O=C(O)C(Cc1ccccc1)N1C(=O)/C(=C/c2cccs2)SC1=S (stereo unspecified) ?
Tb PGK inh: -8%; VDR inh: 79µM*; Pin1 inhibitor: -14%; Tb PFK inh: 5%; GLS inhibitor: 10%

What do the screens show for `COc1ccc(C(C[N+](=O)[O-])C2(c3ccc(OC)c(OC)c3)C(=O)c3ccccc3C2=O)cc1` (stereo unspecified)?
Tb PGK inh: inactive; VDR inh: 32µM*; Pin1 inhibitor: 0%; Tb PFK inh: inconclusive; GLS inhibitor: 7%

How did O=C1OC2(c3cc(I)c(O)c(I)c3Oc3c2cc(I)c(O)c3I)c2c(Cl)c(Cl)c(Cl)c(Cl)c21 do in these assays?
VDR inh: 5µM*

How did CC(=O)Nc1ccc(S(=O)(=O)Nc2ccc3c(c2)CCC3)cc1 do in these assays?
Tb PGK inh: -8%; VDR inh: 10%; Pin1 inhibitor: -10%; Tb PFK inh: -3%; GLS inhibitor: -20%

Results for Cc1ccc(Cn2c(=S)[nH]c3ccc(N4CCOCC4)cc3c2=O)o1 ?
Tb PGK inh: -11%; VDR inh: 18µM*; Pin1 inhibitor: inconclusive; Tb PFK inh: -10%; GLS inhibitor: -6%

What do the screens show for `c1ccc(Nc2ncnc3ccc(-c4ccoc4)cc23)cc1`?
VDR inh: 32µM*

Results for COc1ccc(Br)cc1C1CC(=O)N2CN(C)CSC2=C1C#N (stereo unspecified) ?
Tb PGK inh: -4%; VDR inh: inconclusive; Pin1 inhibitor: -15%; Tb PFK inh: -10%; GLS inhibitor: -13%

Results for O=C(Nc1ccccc1)N(O)c1ccc(Cl)cc1 ?
Tb PGK inh: -8%; VDR inh: 28µM*; Pin1 inhibitor: -5%; Tb PFK inh: -6%; GLS inhibitor: 5%

Results for CCN(CC)c1ccc(NC(=O)c2ccccn2)cc1S(=O)(=O)Nc1ccccc1OC ?
Tb PGK inh: -1%; VDR inh: 79µM*; Pin1 inhibitor: 25%; Tb PFK inh: -11%; GLS inhibitor: -5%

How did Nc1ccc(/C=C/c2ccc(N)cc2S(=O)(=O)O)c(S(=O)(=O)O)c1 do in these assays?
VDR inh: -17%; GLS inhibitor: 11µM*

What do the screens show for `C=CCN(CC(=O)Nc1cccnc1)S(=O)(=O)c1ccc(Cl)cc1`?
Tb PGK inh: -2%; VDR inh: 35%; Pin1 inhibitor: -1%; Tb PFK inh: 0%; GLS inhibitor: -13%

What do the screens show for `COc1ccc(NC(=O)C2CCCN2C(=O)NCc2ccccc2)cc1` (stereo unspecified)?
Tb PGK inh: -9%; VDR inh: 71µM*; Pin1 inhibitor: 3%; Tb PFK inh: 0%; GLS inhibitor: -7%

How did N#CCC(=O)Nc1ccc(C(=O)OCC(=O)NC2CCCc3ccccc32)cc1 (stereo unspecified) do in these assays?
Tb PGK inh: -7%; VDR inh: 2%; Pin1 inhibitor: inconclusive; Tb PFK inh: 2%; GLS inhibitor: -4%

How did C=CC(=O)c1ccc(CCCCCC)cc1 do in these assays?
VDR inh: 40µM*

Results for COc1ccc(NC(=O)c2cnc3cc(C)ccn3c2=O)c(OC)c1 ?
Tb PGK inh: -9%; VDR inh: 1%; Pin1 inhibitor: 8%; GLS inhibitor: -5%

Results for CCC(C)(CCNC(=O)Cc1ccccc1)c1ccccc1OC (stereo unspecified) ?
Tb PGK inh: -1%; VDR inh: 1%; Pin1 inhibitor: -2%; Tb PFK inh: 2%; GLS inhibitor: 3%

How did COC(=O)c1cc(NC(=O)CC2SC(=Nc3ccccc3)N(CCc3c[nH]c4ccccc34)C2=O)cc(C(=O)OC)c1 (stereo unspecified) do in these assays?
Tb PGK inh: -2%; VDR inh: 7%; Pin1 inhibitor: 17%; Tb PFK inh: 0%; GLS inhibitor: 25µM*

Results for COc1ccc(OC)c(C2CC(=O)N3CN(c4cccc(Cl)c4C)CSC3=C2C#N)c1 (stereo unspecified) ?
Tb PGK inh: -3%; VDR inh: 32µM*; Pin1 inhibitor: 4%; Tb PFK inh: -13%; GLS inhibitor: 4%

Results for O=C(CSc1cccc2cccnc12)OCC(=O)c1ccccc1 ?
Tb PGK inh: -1%; VDR inh: 20µM*; Pin1 inhibitor: inconclusive; Tb PFK inh: 0%; GLS inhibitor: 3%

What do the screens show for `CCc1nnc(NC(=O)CSCc2cc(=O)n3ccsc3n2)s1`?
Tb PGK inh: -7%; VDR inh: 9%; Pin1 inhibitor: 3%; Tb PFK inh: -1%; GLS inhibitor: 20%

What do the screens show for `COc1ccc(C(=O)N2CCN(c3nc4c(C)c(Cl)ccc4s3)CC2)c(OC)c1`?
Tb PGK inh: inactive; VDR inh: -3%; Pin1 inhibitor: -12%; GLS inhibitor: -5%
